Data taken from ChEMBL document CHEMBL2218924, “A broad activity screen in support of a chemogenomic map for kinase signalling research and drug discovery” (Biochem J, 2013).

These compounds were tested against Protein-tyrosine kinase 6 (Homo sapiens) (UniProt Q13882). Details: at 10 µM.
Protein-tyrosine kinase 6 (Homo sapiens), sequence (Q13882 whole entry, looked up): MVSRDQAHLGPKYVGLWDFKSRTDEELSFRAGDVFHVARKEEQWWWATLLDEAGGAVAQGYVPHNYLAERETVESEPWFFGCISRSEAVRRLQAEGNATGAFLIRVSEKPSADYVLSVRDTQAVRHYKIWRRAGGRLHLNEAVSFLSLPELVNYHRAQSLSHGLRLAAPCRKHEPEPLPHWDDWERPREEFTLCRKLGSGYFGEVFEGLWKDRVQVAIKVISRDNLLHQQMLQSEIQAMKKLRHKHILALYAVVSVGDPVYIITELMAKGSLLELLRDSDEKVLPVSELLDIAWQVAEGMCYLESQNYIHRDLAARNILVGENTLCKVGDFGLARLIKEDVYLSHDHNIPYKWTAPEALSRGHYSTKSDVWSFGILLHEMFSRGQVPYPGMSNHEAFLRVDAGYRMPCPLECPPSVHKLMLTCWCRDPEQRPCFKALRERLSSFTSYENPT

Compound | residual activity [%]
CCc1nc(-c2ccc(OC)cc2)[nH]c1-c1ccncc1 | 108
c1cc(-c2cnn3cc(-c4ccc(OCCN5CCCCC5)cc4)cnc23)ccn1 | 7
COC(=O)[C@@]1(O)C[C@H]2O[C@]1(C)n1c3ccccc3c3c4c(c5c6ccccc6n2c5c31)C(=O)NC4 | 1
O=[N+]([O-])/C=C/c1ccc2c(c1)OCO2 | 105
C[S+]([O-])c1ccc(-c2nc(-c3ccc(F)cc3)c(-c3ccncc3)[nH]2)cc1 (stereo not drawn) | 7
CC(C)[C@H](CO)Nc1nc(Nc2cccc(Cl)c2)c2ncn(C(C)C)c2n1 | 92
O=c1[nH]c2ccccc2n1C1CCN(Cc2ccc(-c3nc4cc5[nH]cnc5cc4nc3-c3ccccc3)cc2)CC1 | 79
COc1cc(OC)c(/C=C2\C(=O)Nc3ccccc32)c(OC)c1 | 96
N/C(=N\[N+](=O)[O-])N/N=C\c1ccc(-c2cccc([N+](=O)[O-])c2)o1 | 96
COc1ccc2c(c1)/C(=C/c1cnc[nH]1)C(=O)N2 | 71
CCn1cnc2c(Nc3cccc(Cl)c3)nc(N[C@@H]3CCCC[C@@H]3N)nc21 | 34
CC(C)(C)c1cc(C=C(C#N)C#N)cc(Br)c1O | 110
O=C1Nc2ccc3ncsc3c2/C1=C/c1c[nH]cn1 | 34
COc1cc2ncnc(Nc3ccc(OCc4ccccc4)cc3)c2cc1OC | 18

What follows are compounds tested against Tyrosine-protein kinase BTK (Homo sapiens) (UniProt Q06187). Details: at 1 µM.
Tyrosine-protein kinase BTK (Homo sapiens), sequence (Q06187 whole entry): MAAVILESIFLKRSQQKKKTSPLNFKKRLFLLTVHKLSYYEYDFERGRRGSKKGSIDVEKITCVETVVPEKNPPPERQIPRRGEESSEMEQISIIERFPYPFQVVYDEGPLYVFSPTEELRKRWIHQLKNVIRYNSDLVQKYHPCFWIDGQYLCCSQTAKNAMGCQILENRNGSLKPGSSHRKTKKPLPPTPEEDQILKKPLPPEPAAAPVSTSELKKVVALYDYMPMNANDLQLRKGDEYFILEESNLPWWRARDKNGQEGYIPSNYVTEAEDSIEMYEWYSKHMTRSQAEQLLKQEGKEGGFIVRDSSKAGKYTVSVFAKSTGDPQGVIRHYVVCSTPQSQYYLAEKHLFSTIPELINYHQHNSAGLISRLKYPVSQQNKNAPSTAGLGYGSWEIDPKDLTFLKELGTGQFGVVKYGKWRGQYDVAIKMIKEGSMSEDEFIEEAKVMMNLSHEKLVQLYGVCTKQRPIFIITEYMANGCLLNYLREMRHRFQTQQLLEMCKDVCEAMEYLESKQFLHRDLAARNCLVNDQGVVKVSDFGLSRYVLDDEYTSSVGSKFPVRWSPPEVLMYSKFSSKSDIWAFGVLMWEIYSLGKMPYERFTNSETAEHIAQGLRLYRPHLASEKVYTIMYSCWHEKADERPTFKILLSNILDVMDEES

Compound | residual activity [%]
CCc1nc(-c2ccc(OC)cc2)[nH]c1-c1ccncc1 | 100
c1cc(-c2cnn3cc(-c4ccc(OCCN5CCCCC5)cc4)cnc23)ccn1 | 69
COC(=O)[C@@]1(O)C[C@H]2O[C@]1(C)n1c3ccccc3c3c4c(c5c6ccccc6n2c5c31)C(=O)NC4 | -1
O=[N+]([O-])/C=C/c1ccc2c(c1)OCO2 | 96
C[S+]([O-])c1ccc(-c2nc(-c3ccc(F)cc3)c(-c3ccncc3)[nH]2)cc1 (stereo not drawn) | 94
CC(C)[C@H](CO)Nc1nc(Nc2cccc(Cl)c2)c2ncn(C(C)C)c2n1 | 56
O=C1NC(=O)c2c1c1c3ccccc3n3c1c1c2c2ccccc2n1C1CCC3O1 | 22
O=c1[nH]c2ccccc2n1C1CCN(Cc2ccc(-c3nc4cc5[nH]cnc5cc4nc3-c3ccccc3)cc2)CC1 | 91
COc1cc(OC)c(/C=C2\C(=O)Nc3ccccc32)c(OC)c1 | 93
CCn1cnc2c(Nc3cccc(Cl)c3)nc(N[C@@H]3CCCC[C@@H]3N)nc21 | 71
O=C1Nc2ccc3ncsc3c2/C1=C/c1c[nH]cn1 | 88
COc1cc2ncnc(Nc3ccc(OCc4ccccc4)cc3)c2cc1OC | 58
COc1ccc2c(c[n+](C)c3c4cc5c(cc4ccc23)OCO5)c1OC | 93

These compounds were tested against Tyrosine-protein kinase BTK (Homo sapiens) (UniProt Q06187). Details: at 10 µM.

Compound | residual activity [%]
CCc1nc(-c2ccc(OC)cc2)[nH]c1-c1ccncc1 | 105
c1cc(-c2cnn3cc(-c4ccc(OCCN5CCCCC5)cc4)cnc23)ccn1 | 23
COC(=O)[C@@]1(O)C[C@H]2O[C@]1(C)n1c3ccccc3c3c4c(c5c6ccccc6n2c5c31)C(=O)NC4 | -1
O=[N+]([O-])/C=C/c1ccc2c(c1)OCO2 | 102
CC(C)[C@H](CO)Nc1nc(Nc2cccc(Cl)c2)c2ncn(C(C)C)c2n1 | 17
O=C1NC(=O)c2c1c1c3ccccc3n3c1c1c2c2ccccc2n1C1CCC3O1 | 27
O=c1[nH]c2ccccc2n1C1CCN(Cc2ccc(-c3nc4cc5[nH]cnc5cc4nc3-c3ccccc3)cc2)CC1 | 76
COc1cc(OC)c(/C=C2\C(=O)Nc3ccccc32)c(OC)c1 | 88
CCn1cnc2c(Nc3cccc(Cl)c3)nc(N[C@@H]3CCCC[C@@H]3N)nc21 | 9
O=C1Nc2ccc3ncsc3c2/C1=C/c1c[nH]cn1 | 47
COc1cc2ncnc(Nc3ccc(OCc4ccccc4)cc3)c2cc1OC | 43

These compounds were tested against Tyrosine-protein kinase Blk (Homo sapiens) (UniProt P51451). Details: at 1 µM.
Tyrosine-protein kinase Blk (Homo sapiens), sequence (P51451 2-505 limits assumed): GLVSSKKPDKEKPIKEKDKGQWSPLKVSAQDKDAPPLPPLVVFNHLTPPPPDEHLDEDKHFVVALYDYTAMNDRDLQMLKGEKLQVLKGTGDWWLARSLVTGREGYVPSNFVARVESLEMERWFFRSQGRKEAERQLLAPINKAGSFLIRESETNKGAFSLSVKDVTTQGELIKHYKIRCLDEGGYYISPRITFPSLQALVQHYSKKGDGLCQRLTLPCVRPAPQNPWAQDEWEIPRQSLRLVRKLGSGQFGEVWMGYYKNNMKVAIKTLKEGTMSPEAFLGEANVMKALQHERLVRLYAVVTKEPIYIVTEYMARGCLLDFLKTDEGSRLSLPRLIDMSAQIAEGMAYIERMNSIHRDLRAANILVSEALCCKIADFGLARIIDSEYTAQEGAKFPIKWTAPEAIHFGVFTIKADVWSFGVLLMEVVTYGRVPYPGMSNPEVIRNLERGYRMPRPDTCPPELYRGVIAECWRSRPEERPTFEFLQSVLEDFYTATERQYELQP

Compound | residual activity [%]
CCc1nc(-c2ccc(OC)cc2)[nH]c1-c1ccncc1 | 112
c1cc(-c2cnn3cc(-c4ccc(OCCN5CCCCC5)cc4)cnc23)ccn1 | 25
COC(=O)[C@@]1(O)C[C@H]2O[C@]1(C)n1c3ccccc3c3c4c(c5c6ccccc6n2c5c31)C(=O)NC4 | 1
O=C1c2ccccc2-c2nc3nnnn3nc21 | 79
O=[N+]([O-])/C=C/c1ccc2c(c1)OCO2 | 120
C[S+]([O-])c1ccc(-c2nc(-c3ccc(F)cc3)c(-c3ccncc3)[nH]2)cc1 (stereo not drawn) | 101
CC(C)[C@H](CO)Nc1nc(Nc2cccc(Cl)c2)c2ncn(C(C)C)c2n1 | 38
O=c1[nH]c2ccccc2n1C1CCN(Cc2ccc(-c3nc4cc5[nH]cnc5cc4nc3-c3ccccc3)cc2)CC1 | 94
COc1cc(OC)c(/C=C2\C(=O)Nc3ccccc32)c(OC)c1 | 92
N/C(=N\[N+](=O)[O-])N/N=C\c1ccc(-c2cccc([N+](=O)[O-])c2)o1 | 98
COc1ccc2c(c1)/C(=C/c1cnc[nH]1)C(=O)N2 | 81
CCn1cnc2c(Nc3cccc(Cl)c3)nc(N[C@@H]3CCCC[C@@H]3N)nc21 | 14
CC(C)(C)c1cc(C=C(C#N)C#N)cc(Br)c1O | 99
O=C1Nc2ccc3ncsc3c2/C1=C/c1c[nH]cn1 | 44
COc1cc2ncnc(Nc3ccc(OCc4ccccc4)cc3)c2cc1OC | 44
